Most compounds without a hit are left out; they make up all but 1.3% or so of the library.
PriA SSB inh: blocks PriA binding to SSB C-terminal tail | AlphaScreen SSBct-PriA binding, biotinylated peptide | inhibition, % at 33 µM | 430,000 tested, 0.6% active | AID 1272365; in the data active means inhibition mostly above about 37%, no sharp cut-off; inactive means mostly below about 20%;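 further: plate controls were negative control peptide for no effect and reference peptide for full effect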
SARS 3CLpro inh: SARS-CoV 3CLpro protease inhibition. P0C6X7. inhibition, % at 6 µM. recombinant SARS-CoV 3CLpro, quenched FRET peptide cleavage. 290,000 tested, 0.14% active; in the data active means inhibition above about 12%
DUSP3 inh: DUSP3 (human) phosphatase inhibition | recombinant VHR phosphatase, pNPP absorbance | AID 1654 | P51452 | inhibition, % at 13.3 µM | 290,000 tested, 0.52% active; in the data active means inhibition above about 50%
Target sequence (P51452 whole entry, looked up): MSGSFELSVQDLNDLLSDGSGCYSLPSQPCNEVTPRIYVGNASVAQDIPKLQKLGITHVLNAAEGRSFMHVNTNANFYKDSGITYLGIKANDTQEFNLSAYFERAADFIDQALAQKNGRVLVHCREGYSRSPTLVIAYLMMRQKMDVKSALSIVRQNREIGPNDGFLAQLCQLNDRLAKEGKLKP
BH1578 lux ind: induces V. cholerae light production without autoinducers; V. cholerae BH1578 lux reporter, luminescence, 6 h; activation, % at 18.7 µM; 350,000 tested, 0.16% active; in the data active means activation mostly above about 9.7%, no sharp cut-off
CCHF vOTU inh-1: CCHFV vOTU protease inhibition | AID 651958 | 370,000 tested, 0.55% active | Pep-AMC fluorescence | inhibition, % at 11.5 µM; further: 0% = vehicle wells with enzyme and 100% = no enzyme wells
TcdB inh: inhibitors of Clostridioides difficile toxin B glycohydrolase. P18177. 350,000 tested, 0.24% active. inhibition, % at 9.99 µM. TcdB glycohydrolase enzymatic assay, plate reader; in the data active means inhibition above about 10%
CCHF vOTU inh-2: confirmation of CCHF virus vOTU protease inhibitors; shares compounds with CCHF vOTU inh-1; Recombinant CCHFV vOTU, Pep-AMC fluorescence; 1,900 tested, 17% active; AID 686976; inhibition, % at 11.5 µM
The depositor's hits bear a star. Unless noted, no stated cut-off is given here; in the data, active means inhibition above about 30%; inactive means the rest.

`CCc1ccc([C@@H]2CC=C(C(=O)O)[C@H](c3ccc(C(C)(C)C)cc3)N2S(=O)(=O)c2ccc(C)cc2)cc1` gave PriA SSB inh 2, BH1578 lux ind -2, CCHF vOTU inh-1 46*, TcdB inh 2 and CCHF vOTU inh-2 0.
COc1ccc(CN([C@H](CO)CC(C)C)S(=O)(=O)N(Cc2ccccc2)[C@H](CO)CC(C)C)cc1 was read as PriA SSB inh 4, BH1578 lux ind -7, CCHF vOTU inh-1 34*, TcdB inh -4 and CCHF vOTU inh-2 2.
`COc1ccc(C(=O)c2ccc(N3CCOCC3)c([N+](=O)[O-])c2)cc1` gave PriA SSB inh 5, SARS 3CLpro inh 2, DUSP3 inh 20, BH1578 lux ind -1, CCHF vOTU inh-1 30*, TcdB inh 4 and CCHF vOTU inh-2 -5.
`CCCCC[C@H](C)N1C[C@@H](COCc2ccccc2)Oc2cc(N3CCC[C@H]3C(N)=O)ccc2S1(=O)=O` gave CCHF vOTU inh-1 35*, TcdB inh -2 and CCHF vOTU inh-2 2.
`O=C(N/N=C/c1ccc([N+](=O)[O-])o1)C1CC1` gave SARS 3CLpro inh -3, DUSP3 inh 5, BH1578 lux ind 0, CCHF vOTU inh-1 32*, TcdB inh 0 and CCHF vOTU inh-2 -12.
For COc1ccc(C(CCN2CCN(c3ccccc3)CC2)c2c(OC)cc(OC)c3c(-c4ccccc4)cc(=O)oc23)cc1 (stereo unspecified) the results were PriA SSB inh -1, DUSP3 inh 22, BH1578 lux ind inactive, CCHF vOTU inh-1 12 and TcdB inh 1.
`CCOc1ccc(NC(=O)CSc2nccn2C)cc1` gave PriA SSB inh 5, SARS 3CLpro inh 6, DUSP3 inh 44, BH1578 lux ind 0 and CCHF vOTU inh-1 -18.
For CCOC(=O)c1[nH]c2ccccc2c1NC(=O)CC(C)C the results were PriA SSB inh inactive, DUSP3 inh 10, BH1578 lux ind 0, CCHF vOTU inh-1 6 and TcdB inh 0.
`C=CC[C@@H](CC(=O)N(CCO)Cc1ccccc1)C(=O)NC[C@H](OC(=O)[C@@H](CC=C)CC(=O)OC(C)(C)C)c1ccccc1` gave PriA SSB inh 6, BH1578 lux ind -8, CCHF vOTU inh-1 37*, TcdB inh 1 and CCHF vOTU inh-2 11.
Screening O=C(C[C@H]1C/C=C/CC[C@@H](Cc2ccc(F)cc2)C(=O)OC[C@H]2CCCN2C1=O)NCCO returned PriA SSB inh -12.
`O=c1[nH]c(C2CCCN(S(=O)(=O)Cc3ccccc3)C2)nc2c1nnn2Cc1cccc(Cl)c1` (stereo unspecified) gave PriA SSB inh 0, SARS 3CLpro inh 1, DUSP3 inh 24, BH1578 lux ind 0, CCHF vOTU inh-1 30*, TcdB inh -4 and CCHF vOTU inh-2 -5.
`FC(F)(F)C1=Nc2cccc3cccc(c23)N1` gave PriA SSB inh 0, BH1578 lux ind -2, CCHF vOTU inh-1 41*, TcdB inh 0 and CCHF vOTU inh-2 17.
Screening S=c1[nH]c(-c2ccccc2)cn1N=Cc1ccncc1 returned PriA SSB inh -9.
Screening O=C(NCC1CCN(c2ncccn2)CC1)c1ccc(Cl)s1 returned PriA SSB inh -19.
`Cc1ccc(S(=O)(=O)Nc2nc(C)c(C(=O)NCc3c(F)cccc3F)s2)cc1` gave PriA SSB inh 0.
For NC(=O)c1ccc(N=Nc2c(O)c3ccccc3[nH]c2=O)cc1 the results were SARS 3CLpro inh -3 and DUSP3 inh -7.
Screening COc1ccccc1-c1cc(C(=O)NCc2n[nH]c(=O)c3ccccc23)[nH]n1 returned PriA SSB inh -9.
O=C(CSc1nc(=O)n(CCCN2CCOCC2)c2c1CCC2)Nc1ccc(F)cc1F was read as PriA SSB inh -3, BH1578 lux ind -1, CCHF vOTU inh-1 32*, TcdB inh -11 and CCHF vOTU inh-2 -18.
For O=C(NCCCn1nc(-c2ccc(Cl)cc2)ccc1=O)c1ccc(F)cc1F the results were PriA SSB inh -15.
Screening COc1ccc(/C=C2\SC(=S)N(NS(=O)(=O)c3ccc(C)cc3)C2=O)c(OC)c1 returned PriA SSB inh 1, SARS 3CLpro inh 2, DUSP3 inh -1, BH1578 lux ind 0, CCHF vOTU inh-1 1 and TcdB inh 4.

From PubChem BioAssay
